Results taken from article PMC5540273 (PLoS ONE, 2017).
Read-outs that look alike come from different tables or passages of the source.

Assays:
Details in all cases: n = 1
[1] = tested on: EPHA4
[2] = tested on: EPHA5
[3] = tested on: EPHA6
[4] = tested on: EPHA7
[5] = tested on: EPHA8
[6] = tested on: EPHB1
[7] = tested on: EPHB2
[8] = tested on: EPHB3
[9] = tested on: EPHB4
[10] = tested on: EPHB6
[11] = tested on: ERBB2
[12] = tested on: ERBB3
[13] = tested on: ERBB4
[14] = tested on: T1, ERK1
T1 construct: gene MAPK3

[15] = tested on: T2, ERK2
T2 construct: gene MAPK1

[16] = tested on: T3, ERK3
T3 construct: gene MAPK6

[17] = tested on: T4, ERK4
T4 construct: gene MAPK4

[18] = tested on: T5, ERK5
T5 construct: gene MAPK7

[19] = tested on: T6, ERK8
T6 construct: gene MAPK15

[20] = tested on: ERN1
[21] = concentration: 1 μM, replicates: in singlicate
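Note: KINOMEscan kinase panel screen.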

Cc1cccc(-c2nc(Nc3ccc4[nH]ncc4c3)c3ccccc3n2)n1 [GW857175]
%Inh [1, 21]: 0% | %Inh [2, 21]: 0% | %Inh [3, 21]: 0% | %Inh [4, 21]: 0% | %Inh [5, 21]: 0% | %Inh [6, 21]: 11% | %Inh [7, 21]: 0% | %Inh [8, 21]: 0% | %Inh [9, 21]: 0% | %Inh [10, 21]: 43% | %Inh [11, 21]: 0% | %Inh [12, 21]: 18% | %Inh [13, 21]: 0% | %Inh [14, 21]: 0% | %Inh [15, 21]: 4% | %Inh [16, 21]: 0% | %Inh [17, 21]: 9% | %Inh [18, 21]: 3% | %Inh [19, 21]: 21% | %Inh [20, 21]: 35%

CS(=O)(=O)c1ccc(-c2nc3n(c2-c2ccncc2)CCC3)cc1 [SKF-105942]
%Inh [1, 21]: 20% | %Inh [2, 21]: 0% | %Inh [3, 21]: 8% | %Inh [4, 21]: 10% | %Inh [5, 21]: 13% | %Inh [6, 21]: 8% | %Inh [7, 21]: 9% | %Inh [8, 21]: 14% | %Inh [9, 21]: 32% | %Inh [10, 21]: 0% | %Inh [11, 21]: 32% | %Inh [12, 21]: 0% | %Inh [13, 21]: 0% | %Inh [14, 21]: 0% | %Inh [15, 21]: 0% | %Inh [16, 21]: 0% | %Inh [17, 21]: 100% | %Inh [18, 21]: 0% | %Inh [19, 21]: 0% | %Inh [20, 21]: 18%

Fc1cc(Cl)ccc1Nc1ccnc2cc(I)ccc12 [GW551191]
%Inh [1, 21]: 13% | %Inh [2, 21]: 0% | %Inh [3, 21]: 34% | %Inh [4, 21]: 6% | %Inh [5, 21]: 44% | %Inh [6, 21]: 32% | %Inh [7, 21]: 25% | %Inh [8, 21]: 17% | %Inh [9, 21]: 15% | %Inh [10, 21]: 53% | %Inh [11, 21]: 32% | %Inh [12, 21]: 31% | %Inh [13, 21]: 30% | %Inh [14, 21]: 0% | %Inh [15, 21]: 0% | %Inh [16, 21]: 5% | %Inh [17, 21]: 24% | %Inh [18, 21]: 0% | %Inh [19, 21]: 0% | %Inh [20, 21]: 2%

Cc1cccc(-c2nc(-c3ccc(S(C)(=O)=O)cc3)sc2-c2ccnc(NCCc3ccccc3)c2)c1
%Inh [1, 21]: 0% | %Inh [2, 21]: 0% | %Inh [3, 21]: 15% | %Inh [4, 21]: 0% | %Inh [5, 21]: 0% | %Inh [6, 21]: 0% | %Inh [7, 21]: 10% | %Inh [8, 21]: 0% | %Inh [9, 21]: 0% | %Inh [10, 21]: 0% | %Inh [11, 21]: 0% | %Inh [12, 21]: 3% | %Inh [13, 21]: 0% | %Inh [14, 21]: 0% | %Inh [15, 21]: 0% | %Inh [16, 21]: 19% | %Inh [17, 21]: 7% | %Inh [18, 21]: 5% | %Inh [19, 21]: 14% | %Inh [20, 21]: 0%

O=S(=O)(c1ccc(-c2ccnc3[nH]ccc23)cc1)N1CCCC1 [GSK846226]
%Inh [1, 21]: 0% | %Inh [2, 21]: 0% | %Inh [3, 21]: 0% | %Inh [4, 21]: 3% | %Inh [5, 21]: 4% | %Inh [6, 21]: 3% | %Inh [7, 21]: 0% | %Inh [8, 21]: 14% | %Inh [9, 21]: 4% | %Inh [10, 21]: 9% | %Inh [11, 21]: 0% | %Inh [12, 21]: 0% | %Inh [13, 21]: 0% | %Inh [14, 21]: 0% | %Inh [15, 21]: 0% | %Inh [16, 21]: 11% | %Inh [17, 21]: 30% | %Inh [18, 21]: 0% | %Inh [19, 21]: 0% | %Inh [20, 21]: 35%

Cc1ccc(NC(=O)Nc2cccc(C(F)(F)F)c2)cc1 [GSK955403]
%Inh ([1]; 1 µM): 6% | %Inh ([2]; 1 µM): 0% | %Inh ([3]; 1 µM): 0% | %Inh ([4]; 1 µM): 2% | %Inh ([5]; 1 µM): 3% | %Inh ([6]; 1 µM): 5% | %Inh ([7]; 1 µM): 3% | %Inh ([8]; 1 µM): 0% | %Inh ([9]; 1 µM): 0% | %Inh ([10]; 1 µM): 21% | %Inh ([11]; 1 µM): 0% | %Inh ([12]; 1 µM): 17% | %Inh ([13]; 1 µM): 0% | %Inh ([14]; 1 µM): 0% | %Inh ([15]; 1 µM): 0% | %Inh ([16]; 1 µM): 0% | %Inh ([17]; 1 µM): 0% | %Inh ([18]; 1 µM): 5% | %Inh ([19]; 1 µM): 0% | %Inh ([20]; 1 µM): 0%

Cc1cc(-c2ccc3c(c2)CC[C@@H](N[C@@H](C)c2ccccc2)C3)cnc1N.Cl [GW412617]
%Inh [1, 21]: 13% | %Inh [2, 21]: 1% | %Inh [3, 21]: 10% | %Inh [4, 21]: 0% | %Inh [5, 21]: 8% | %Inh [6, 21]: 9% | %Inh [7, 21]: 0% | %Inh [8, 21]: 9% | %Inh [9, 21]: 11% | %Inh [10, 21]: 48% | %Inh [11, 21]: 0% | %Inh [12, 21]: 0% | %Inh [13, 21]: 0% | %Inh [14, 21]: 0% | %Inh [15, 21]: 12% | %Inh [16, 21]: 5% | %Inh [17, 21]: 0% | %Inh [18, 21]: 0% | %Inh [19, 21]: 29% | %Inh [20, 21]: 0%

Cc1c(O)cccc1Nc1ccnc2ccc(C(F)(F)F)cc12.Cl [GW466413]
%Inh [1, 21]: 0% | %Inh [2, 21]: 0% | %Inh [3, 21]: 14% | %Inh [4, 21]: 0% | %Inh [5, 21]: 8% | %Inh [6, 21]: 9% | %Inh [7, 21]: 0% | %Inh [8, 21]: 54% | %Inh [9, 21]: 20% | %Inh [10, 21]: 0% | %Inh [11, 21]: 35% | %Inh [12, 21]: 17% | %Inh [13, 21]: 0% | %Inh [14, 21]: 0% | %Inh [15, 21]: 0% | %Inh [16, 21]: 0% | %Inh [17, 21]: 0% | %Inh [18, 21]: 0% | %Inh [19, 21]: 8% | %Inh [20, 21]: 0%

COc1ccc(Nc2nccc(NCCNC(=O)Nc3ccccc3F)n2)cc1 [GSK1379901]
%Inh [1, 21]: 14% | %Inh [2, 21]: 0% | %Inh [3, 21]: 6% | %Inh [4, 21]: 7% | %Inh [5, 21]: 25% | %Inh [6, 21]: 0% | %Inh [7, 21]: 0% | %Inh [8, 21]: 27% | %Inh [9, 21]: 32% | %Inh [10, 21]: 4% | %Inh [11, 21]: 0% | %Inh [12, 21]: 0% | %Inh [13, 21]: 45% | %Inh [14, 21]: 0% | %Inh [15, 21]: 0% | %Inh [16, 21]: 9% | %Inh [17, 21]: 32% | %Inh [18, 21]: 0% | %Inh [19, 21]: 0% | %Inh [20, 21]: 0%

COc1ccc(Nc2nccc(-c3cccc(NC(=O)c4cc5cc(F)ccc5[nH]4)c3)n2)cc1 [GSK1229782]
%Inh [1, 21]: 6% | %Inh [2, 21]: 0% | %Inh [3, 21]: 11% | %Inh [4, 21]: 10% | %Inh [5, 21]: 26% | %Inh [6, 21]: 32% | %Inh [7, 21]: 14% | %Inh [8, 21]: 25% | %Inh [9, 21]: 32% | %Inh [10, 21]: 25% | %Inh [11, 21]: 58% | %Inh [12, 21]: 29% | %Inh [13, 21]: 34% | %Inh [14, 21]: 13% | %Inh [15, 21]: 17% | %Inh [16, 21]: 17% | %Inh [17, 21]: 24% | %Inh [18, 21]: 28% | %Inh [19, 21]: 0% | %Inh [20, 21]: 2%

Cl.c1ccc(-c2n[nH]cc2-c2ccnc(-c3ccc(CN4CCOCC4)cc3)c2)nc1 [GW776245]
%Inh [1, 21]: 16% | %Inh [2, 21]: 11% | %Inh [3, 21]: 5% | %Inh [4, 21]: 15% | %Inh [5, 21]: 19% | %Inh [6, 21]: 10% | %Inh [7, 21]: 30% | %Inh [8, 21]: 13% | %Inh [9, 21]: 17% | %Inh [10, 21]: 0% | %Inh [11, 21]: 3% | %Inh [12, 21]: 52% | %Inh [13, 21]: 2% | %Inh [14, 21]: 0% | %Inh [15, 21]: 12% | %Inh [16, 21]: 0% | %Inh [17, 21]: 0% | %Inh [18, 21]: 9% | %Inh [19, 21]: 0% | %Inh [20, 21]: 0%
